111 compounds from ChEMBL document CHEMBL1857833, “Screening and optimization of specific chemical series against human African Trypanosomiasis (HAT)” can be followed below.

Among all 4,400 compounds or so, about 390 (8.9%) showed an effect of 50% or more. The sample holds strong results, similar compounds and a random draw of the others, so the mix is not that of the screen.

This assay concerns Trypanosoma brucei. Description: DNDI: Inhibition of Human African Trypanosomiasis, SBRI 427, in vitro at 2 ug.mL-1. The assay is classed as functional.
Turning to `CSc1ccc(Oc2nc(C)ccc2/C(=N/O)N2C(C)C=CC2C)cc1` (stereo unspecified), the “% inhibition” value is recorded as -5%.

Consider `COCCN(/C(=N\O)c1ccc(Oc2ccc(C)cc2C)nc1)C(C)C`, for which the “% inhibition” value came to 5%. With `CCOc1ccc(-c2nc(CN(C)c3ccccc3)co2)cc1`, the “% inhibition” value was found to be -8%.

As for `O/N=C(/c1ccnc(Oc2ccc(F)c(Cl)c2)c1)N1CCN(c2ccccc2)CC1`, the “% inhibition” value was 58%. For the compound `CC1CCC(N/C(=N\O)c2cccnc2Oc2ccccc2OC(C)C)CC1` (stereo unspecified), the “% inhibition” value came to 98%.

Turning to `Cc1cc(Oc2ncccc2/C(N)=N/O)cc(C(C)C)c1`, the “% inhibition” value was determined as 20%. Then `O/N=C(\NCc1cccs1)c1ccc(Oc2c(F)c(F)cc(F)c2F)nc1`, with 1%; and `COc1ccc(Oc2ncccc2/C(=N/O)NCc2cc(F)cc(F)c2)cc1`, with 39%; and `Clc1ccc(-c2nc(CNCCN3CCCC3)co2)c(Cl)c1`, with -4%. Turning to `O/N=C(\NCC1CCCO1)c1ccc(Oc2c(F)c(F)cc(F)c2F)nc1` (stereo unspecified), the “% inhibition” value is 25%. Turning to `Cc1ccccc1-c1nc(CN(C)C(C)c2ccccc2)co1` (stereo unspecified), the “% inhibition” value was found to be 13%. Regarding `COc1ccc(CNCc2coc(-c3cccc4ccccc34)n2)c(OC)c1`, the “% inhibition” value stood at 57%.

Regarding `COc1ccc(-c2nc(CNC3CCCC(C)C3C)co2)cc1` (stereo unspecified), the “% inhibition” value is listed as 2%. Then `CC(C)c1ccc(N/C(=N\O)c2cccnc2OCC(C)(C)C)cc1`, with 14%. As for `CCOc1ccccc1-c1nc(CNC(CC)COC)co1` (stereo unspecified), the “% inhibition” value is 5%. `O/N=C(\NCC1CCCCC1)c1ccc(Oc2ccc(F)cc2)nc1`: the “% inhibition” value came out at 28%.

On to `C(=C\c1ccccc1)/CN1CCN(Cc2coc(-c3cccc4ccccc34)n2)CC1`, for which the “% inhibition” value was 19%.

In the case of `CCC(NCc1coc(-c2cccs2)n1)c1ccccc1` (stereo unspecified), the “% inhibition” value is listed as -5%. In the case of `CN(CCCNCc1coc(-c2ccc(C(F)(F)F)cc2)n1)c1ccccc1`, the “% inhibition” value was found to be -7%. `Cc1ccc(/C(=N/O)N2CCCc3ccccc32)c(Oc2ccc(F)c(F)c2)n1`: the “% inhibition” value is listed as 21%.

As to `Cc1ccc(-c2nc(CNCc3ccc(C)o3)co2)cc1`, the “% inhibition” value is -7%. As to `CC(C)(C)CN/C(=N\O)c1ccc(Oc2cc(Cl)ccc2Cl)nc1`, the “% inhibition” value is 99%.

For `COc1ccc(-c2nc(CNC[C@@H]3CCCO3)co2)cc1`, the “% inhibition” value came out at 16%. Regarding `COc1ccccc1CNCc1coc(-c2ccc(Br)cc2)n1`, the “% inhibition” value is recorded as 3%.

With `O/N=C(\NCc1ccccc1)c1ccc(Oc2ccc(-n3ccnc3)cc2)nc1`, the “% inhibition” value is reported as 16%. `COc1ccc(Oc2ncccc2/C(=N/O)NCc2cccnc2)cc1`: the “% inhibition” value is -2%. For `COc1cc(CNCc2coc(-c3cccs3)n2)cc(OC)c1`, the “% inhibition” value worked out at -7%.

For `Cc1ccc(-c2nc(CNc3cc[nH]n3)co2)cc1`, the “% inhibition” value is 10%.

In the case of `CSc1ccc(Oc2nc(C)ccc2/C(=N/O)NCC(C)(C)C)cc1`, the “% inhibition” value is reported as -6%.

As for `Cc1ccc(/C(=N/O)NCC2CCCCC2)c(Oc2cc(Cl)ccc2Cl)n1`, the “% inhibition” value came to 51%.

In the case of `CC(C)COc1ncccc1/C(=N/O)NC1CCC1`, the “% inhibition” value is 97%. The result for `Cc1cc(C)cc(Oc2nc(C)ccc2/C(=N/O)Nc2ccc(C(C)C)cc2)c1` reads 0%; that for `Cc1cccc(-c2nc(CNCCCn3ccnc3)co2)c1`, -8%; that for `CC(C)(C)c1ccc(CNCc2coc(-c3cccc4ccccc34)n2)cc1`, -1%.

With `CC1CCC(N/C(=N\O)c2ccnc(Oc3cccc4cnccc34)c2)CC1` (stereo unspecified), the “% inhibition” value is reported as 10%.

For `Cc1ccccc1NCc1coc(-c2ccccc2F)n1`, the “% inhibition” value is -5%.

As to `NCCc1cn(Cc2coc(-c3ccc(Cl)cc3Cl)n2)cn1`, the “% inhibition” value stood at 75%. Turning to `CC1(C)[C@H]2CC[C@@H](CNCc3coc(-c4cccc5ccccc45)n3)[C@@H]1C2`, the “% inhibition” value came to 73%.

In the case of `COc1ccc(CCN(C)Cc2coc(-c3ccc(Br)cc3)n2)cc1OC`, the “% inhibition” value is recorded as 65%. On to `COc1cccc(-c2nc(CN(C)Cc3cc(OC)c(OC)c(OC)c3)co2)c1`, for which the “% inhibition” value was -4%. Then `CCOC(=O)CC(C)NCc1coc(-c2ccc(Cl)cc2Cl)n1` (stereo unspecified), with -1%. For the compound `Fc1ccc(-c2nc(CNCCN3CCCC3)co2)cc1`, the “% inhibition” value is given as 1%. With `Cc1cc(C)cc(CN/C(=N\O)c2ccc(Oc3cc(C)cc(C)c3)nc2)c1`, the “% inhibition” value amounted to -3%. Regarding `CCN(CC)CCN(CC)Cc1coc(-c2ccccc2C)n1`, the “% inhibition” value is recorded as 5%. The result for `CN(CCC#N)Cc1coc(-c2cccc3ccccc23)n1` reads 7%; that for `CCN1CCN(Cc2coc(-c3ccc(Cl)cc3Cl)n2)CC1`, 22%. The result for `Cc1ccc([C@@H](C)NCc2coc(-c3cccc4ccccc34)n2)cc1` reads 79%. With `Cc1cccc(-c2nc(Cn3cc(-c4ccccc4)c(C)n3)co2)c1`, the “% inhibition” value is reported as -11%. In the case of `O/N=C(\NCc1cccnc1)c1cccnc1Oc1ccc(Cl)cc1`, the “% inhibition” value is recorded as 4%. For `O/N=C(\NCc1cccnc1)c1cccnc1Oc1ccc(F)cc1`, the “% inhibition” value was 2%.

As to `O/N=C(\NC1CCCC1)c1ccnc(Oc2cccc(F)c2)c1`, the “% inhibition” value stood at 82%. On to `Cc1ccc(Oc2cc(/C(=N/O)N3CC(C)CC(C)C3)ccn2)c(C)c1` (stereo unspecified), for which the “% inhibition” value is 22%. Regarding `COc1ccc(-c2nc(CNCCCn3ccnc3)co2)cc1`, the “% inhibition” value is on record as 6%.

In the case of `CN(C)CCN(Cc1ccccc1)Cc1coc(-c2ccc(Br)cc2)n1`, the “% inhibition” value is 23%. Consider `CCOc1cccc(-c2nc(Cn3cc(C)nc3CC)co2)c1`, for which the “% inhibition” value is 7%. Consider `O=c1c(Cl)cn(Cc2coc(-c3ccc(C(F)(F)F)cc3)n2)cc1Cl`, for which the “% inhibition” value turned out to be -5%. Consider `CCC(CC)N/C(=N\O)c1ccc(Oc2ccc3ccccc3c2)nc1`, for which the “% inhibition” value was 32%. Consider `Cc1ccc(/C(=N/O)NC2CC2)c(OCc2ccncc2)n1`, for which the “% inhibition” value is on record as 19%. Then `COc1ccc(Oc2ncccc2/C(=N/O)N(C)Cc2ccco2)cc1`, with -11%; and `C=COCCCNCc1coc(-c2ccc(OC)cc2)n1`, with -2%. Take `CCOc1ccccc1-c1nc(CN(CC)Cc2ccncc2)co1`: the “% inhibition” value turned out to be 12%. On to `CC1CCCCN1CCCNCc1coc(-c2ccco2)n1` (stereo unspecified), for which the “% inhibition” value was 23%. Consider `COc1cccc(-c2nc(CNC34C[C@H]5C[C@@H](C3)C[C@@H](C4)C5)co2)c1`, for which the “% inhibition” value was determined as 85%. Consider `CCc1ccc(Oc2ccc(/C(=N/O)Nc3ccccc3)cn2)cc1`, for which the “% inhibition” value is listed as 17%. The result for `Cc1cn(/C(=N\O)c2ccc(Oc3ccc4oc5ccccc5c4c3)nc2)cn1` reads 16%; that for `CCOc1ccccc1-c1nc(CN2CCN(c3cc(C)nc4ccccc34)CC2)co1`, 14%; that for `CN(Cc1coc(-c2ccc(Br)cc2)n1)Cc1ccco1`, 29%.

As for `CCOc1ccc(Oc2cc(/C(=N/O)NCc3ccc(C)o3)ccn2)cc1`, the “% inhibition” value is listed as 24%.

As for `Cc1cc(C)cc(Oc2ccc(/C(=N/O)n3cnc(C)c3)cn2)c1`, the “% inhibition” value is recorded as 1%. As to `CCCCN(CCC#N)Cc1coc(-c2ccc(C)cc2)n1`, the “% inhibition” value turned out to be -2%. On to `CCCCN(C)Cc1coc(-c2ccc(OC)cc2)n1`, for which the “% inhibition” value stood at 9%. The result for `Cc1cc(C)cc(Oc2ccc(/C(=N/O)NCC(C)C)cn2)c1` reads 90%; that for `CCOc1ccccc1-c1nc(CN(CC)c2cccc3ccccc23)co1`, 4%; that for `Cc1ccc(-c2nc(CNC34C[C@H]5C[C@@H](C3)C[C@@H](C4)C5)co2)cc1`, 90%.

For `CSc1ccc(Oc2cc(/C(=N/O)NC3CCCCC3)ccn2)cc1`, the “% inhibition” value came to 21%. Regarding `COCC(C)N/C(=N\O)c1cccnc1Oc1ccc(OC)cc1` (stereo unspecified), the “% inhibition” value stood at -10%.

Take `CCOc1ccccc1-c1nc(Cn2cc(C)nc2C)co1`: the “% inhibition” value is 7%. The result for `O/N=C(\NCc1cc(F)cc(F)c1)c1ccc(Oc2cccc(F)c2)nc1` reads 42%; that for `CCc1ccc(Oc2ccc(/C(N)=N/O)cn2)cc1`, 20%. The result for `O/N=C(\NCc1ccncc1)c1cccnc1OCc1ccccc1F` reads -12%; that for `CN(CC#N)Cc1coc(-c2cccs2)n1`, -11%.

As for `Cc1cc(C)cc(Oc2ccc(/C(=N/O)NC3CCN(Cc4ccccc4)C3)cn2)c1` (stereo unspecified), the “% inhibition” value was found to be -11%. As to `c1ccc(CN2CCC(NCc3coc(-c4cccc5ccccc45)n3)C2)cc1` (stereo unspecified), the “% inhibition” value was 14%.

As for `COc1ccc(Oc2ncccc2/C(=N/O)NCc2ccccc2C)cc1`, the “% inhibition” value is given as 85%. For the compound `CSc1ccc(Oc2cc(/C(N)=N/O)ccn2)cc1`, the “% inhibition” value was 21%. For `COc1ccc(Oc2cc(/C(=N/O)N3CCN(c4ccccc4)CC3)ccn2)cc1`, the “% inhibition” value is on record as 22%.

`Cc1ccc(/C(=N/O)N2C(C)C=CC2C)c(Oc2ccc(F)c(Cl)c2)n1` (stereo unspecified): the “% inhibition” value is listed as 8%. As for `Cc1ccc(/C(=N/O)NCc2ccc(C)o2)c(OCc2ccccc2F)n1`, the “% inhibition” value was 18%. Take `Cc1cccc(N2CCN(Cc3coc(-c4ccccc4F)n3)CC2C)c1` (stereo unspecified): the “% inhibition” value was -21%. In the case of `Fc1ccc(-c2nc(CNCCN3CCCCC3)co2)cc1`, the “% inhibition” value turned out to be -17%. For `O/N=C(\Nc1ccccc1)c1ccc(Oc2cccc3c2CCCC3)nc1`, the “% inhibition” value stood at 22%. Take `CC(C)c1nccn1Cc1coc(-c2ccc(Cl)cc2Cl)n1`: the “% inhibition” value was -20%. On to `Cc1cc(C)cc(Oc2nc(C)ccc2/C(=N/O)N2CCCc3ccccc32)c1`, for which the “% inhibition” value is recorded as 53%. For the compound `Cc1ccc(CNCc2coc(-c3ccc(C(C)(C)C)cc3)n2)o1`, the “% inhibition” value was determined as 0%. With `O/N=C(\Nc1ccccc1)c1cccnc1Oc1ccccc1F`, the “% inhibition” value turned out to be 2%.

In the case of `Cc1ccc(/C(=N/O)N2CCC=N2)c(Oc2cccc(F)c2)n1`, the “% inhibition” value came to 21%. Take `Cc1cccc(Oc2ncccc2/C(=N/O)NC2CCC(C)CC2)c1C` (stereo unspecified): the “% inhibition” value is given as 20%. Then `CCOc1ccccc1-c1nc(Cn2ncc3c2CCCC3)co1`, with 12%; and `c1coc(-c2nc(CN3CCCCCC3)co2)c1`, with 16%. Turning to `Cc1ccc(Oc2ncccc2/C(=N/O)NCc2c(F)cccc2F)cc1`, the “% inhibition” value is on record as 98%. `Cc1ccc(Oc2cc(/C(=N/O)N3CCCCC3)ccn2)c2c1CCC2`: the “% inhibition” value is 19%.

As for `Cc1ccc(/C(=N/O)N2CCN(C)CC2)c(Oc2cc(Cl)ccc2Cl)n1`, the “% inhibition” value was 5%.

Take `O/N=C(/c1ccc(Oc2cc(Cl)ccc2Cl)nc1)N1CCN(C2CCCC2)CC1`: the “% inhibition” value turned out to be 22%. Take `COc1ccc(-c2nc(CN3CCC(N4CCCC4)CC3)co2)cc1`: the “% inhibition” value was found to be -12%. For the compound `CC(C)CN(C)Cc1coc(-c2ccccc2Cl)n1`, the “% inhibition” value is on record as 1%.

As to `O/N=C(/c1ccnc(Oc2ccc(Cl)cc2)c1)N1CCCCC1`, the “% inhibition” value came out at 23%. For `COc1ccccc1CN/C(=N\O)c1cccnc1Oc1cccc(C)c1C`, the “% inhibition” value is 7%. The result for `COCC(C)NCc1coc(-c2ccccc2Cl)n1` (stereo unspecified) reads -6%; that for `COc1ccc(CNCc2coc(-c3cccc(F)c3)n2)cc1OC`, 13%. For `Fc1ccc(-c2nc(CNC34C[C@H]5C[C@@H](C3)C[C@@H](C4)C5)co2)cc1`, the “% inhibition” value was determined as 58%. Consider `COc1ccc(CN/C(=N\O)c2ccc(C)nc2Oc2ccc(C)cc2OC)cc1`, for which the “% inhibition” value was found to be 24%.
